We go through two molecules from the supplement of paper PMC4206461.

The test deals with Pseudomonas aeruginosa PA14 wild type. Kind of test: respiration area under curve with compound as sole nitrogen source, 24 h (OmniLog AUC (arbitrary units)); higher = more respiration / better utilisation as nitrogen source. How it is done:
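Biolog Phenotype MicroArray plates PM6-PM8: each di/tripeptide is the sole nitrogen source (IF-0 medium with succinate/ferric citrate and dye mix A). Tetrazolium reduction was read in the OmniLog every 15 min for 24 h at 37°C and summarised as area under the respiration curve (arbitrary units). The paper counts values below 2000 as no respiration and above 8000 as solid respiration. Replicate datasets are averaged.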
On to `CC(C)C[C@@H](NC(=O)CNC(=O)CN)C(=O)O` (plate: PM8), for which the “respiration area under curve” value was 5880 (active).
To `CC(C)C[C@H](NC(=O)CNC(=O)CN)C(=O)O` (plate: PM8) belongs 10400 (active).
